# Most compounds without a hit are left out; they make up all but 9.2% or so of the library.
# Rab9 prom act = activates the Rab9 promoter; Huh7 Rab9 promoter-luciferase reporter, luminescence, 24 h; Potency, µM (series often up to 9.22 µM), for the others: at the top dose activation, negative = inhibition, usual class: activators; 320,000 tested, 2.8% active; AID 485297; also: % of control where 0% means no effect; nearly all actives have a fitted effect of over 60% in size
#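 Huh7 cells stably carrying a Rab9 promoter-luciferase reporter, 1500 cells per well in OP-MEM I with 10% FBS, treated with compound 24 hours at 37C. Luciferase activity read by luminescence after 10 minutes with Amplite reagent.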
# ELG1 genotox = genotoxicity induction in ELG1-luciferase HEK293T cells; HEK293T ELG1-luciferase reporter, luminescence, 16 h; Potency, µM (doses to about 46 µM), for inactives: at the highest dose activity change, positive = activation, actives largely listed as activators; 330,000 tested, 1.3% active; AID 504466; also: % of control where 0% means no effect; nearly all actives have a fitted effect of over 60% in size
#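 After overnight (16 hr) compound treatment at 37 °C, ELG1-luciferase HEK293T cells were lysed with ONE-Glo; luminescence quantified 30 min later at room temperature.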
# SMN2 splice enh = SMN2 splice variant enhancement. AID 1458. HEK293 SMN2-luciferase splicing reporter, luminescence, 30-36 h. 210,000 tested, 2.8% active. Potency, µM (doses to about 46.1 µM), inactives show at the top dose activity change, positive = activation, usual class: activators; also: % of control where 0% means no effect; nearly all actives have a fitted effect of over 55% in size
#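 qHTS luciferase splicing reporter: luminescence rises when SMN2 exon 7 is included in transfected HEK293 cells. Compound exposure lasted 30-36 h at 37C, with 4.5 mM final sodium butyrate as control, followed by a ONE-Glo read.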
# NPC1 promoter act = NPC1 promoter activation; Huh7 NPC1 promoter luciferase reporter, 24 h; Potency, µM (top dose mostly 9.22 µM), without a hit: top-dose activation, usual class: activators; 320,000 tested, 2.4% active; also: % of control where 0% means no effect; nearly all actives have a fitted effect of over 60% in size
#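 Compounds in DMSO were transferred onto Huh7 NPC1-luciferase reporter cells pre-incubated 2 h; after 24 h at 37 °C, Amplite reagent was dispensed and luminescence recorded 10 min later.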
# ELG1 repair inh = ELG1-dependent DNA repair inhibition | Potency, µM (series often up to 46.1 µM), without a hit: at the top dose activity change, negative = inhibition, actives largely listed as inhibitors | 330,000 tested, 2.3% active | HEK293T ELG1-luciferase reporter, luminescence, 16 h; DNA damage induced by 5-fluorouridine; also: % is scaled to controls: 0 for no effect and ±100 for the full control effect; nearly all actives have a fitted effect of over 55% in size
#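 Step one: seed 2,000 cells per well. Step two: pin-transfer compound or DMSO alongside 5-fluorouridine. Step three: incubate 16 hr, 37 °C, 5% CO2. Step four: add ONE-Glo, wait 30 min, read luminescence.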
# FLuc modulator = inhibits or activates purified firefly luciferase, miR-21 counter-screen. P08659. purified FLuc, Km substrates, luminescence inhibition. Potency, µM (titrated, usually from 57.5 µM), for inactives: at the highest dose activity change, negative = inhibition, hits mostly inhibitors. 360,000 tested, 6.9% active. AID 588342;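 also: plate controls were vehicle for no effect and reference inhibitor for full effect; nearly all actives have a fitted effect of over 55% in size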
#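 Biochemical qHTS of compounds, final roughly 60 µM downward over six points, against 10 nM purified firefly luciferase using Km concentrations of substrates (10 uM D-luciferin, 10 uM ATP) in Tris acetate pH 7.5 buffer; luminescence output.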
# ELG1 FLuc counter = luciferase inhibition in cell-free luciferin readout for ELG1 hits. AID 624247. 350 tested, 3% active. cell-free firefly luciferase luminescence counter-screen, ViewLux. shares compounds with ELG1 repair inh. Potency, µM (series often up to 46.1 µM), without a hit: top-dose activity change, negative = inhibition, usual class: inhibitors; also: % is scaled to controls: 0 for no effect and ±100 for the full control effect
# ELG1 Luc conf = inhibits ELG1-dependent DNA repair in HEK293T cells, confirmed; shares compounds with ELG1 repair inh; HEK293T ELG1-luciferase levels, luminescence; cells co-treated with 5-fluorouridine; Potency, µM (titrated, usually from 46.1 µM), for the others: at the highest dose activity change, negative = inhibition, actives largely listed as inhibitors; 670 tested, 68% active; AID 624248; also: % is scaled to controls: 0 for no effect and ±100 for the full control effect; nearly all actives have a fitted effect of over 55% in size
# Target sequence (Q96QE3 whole entry, looked up): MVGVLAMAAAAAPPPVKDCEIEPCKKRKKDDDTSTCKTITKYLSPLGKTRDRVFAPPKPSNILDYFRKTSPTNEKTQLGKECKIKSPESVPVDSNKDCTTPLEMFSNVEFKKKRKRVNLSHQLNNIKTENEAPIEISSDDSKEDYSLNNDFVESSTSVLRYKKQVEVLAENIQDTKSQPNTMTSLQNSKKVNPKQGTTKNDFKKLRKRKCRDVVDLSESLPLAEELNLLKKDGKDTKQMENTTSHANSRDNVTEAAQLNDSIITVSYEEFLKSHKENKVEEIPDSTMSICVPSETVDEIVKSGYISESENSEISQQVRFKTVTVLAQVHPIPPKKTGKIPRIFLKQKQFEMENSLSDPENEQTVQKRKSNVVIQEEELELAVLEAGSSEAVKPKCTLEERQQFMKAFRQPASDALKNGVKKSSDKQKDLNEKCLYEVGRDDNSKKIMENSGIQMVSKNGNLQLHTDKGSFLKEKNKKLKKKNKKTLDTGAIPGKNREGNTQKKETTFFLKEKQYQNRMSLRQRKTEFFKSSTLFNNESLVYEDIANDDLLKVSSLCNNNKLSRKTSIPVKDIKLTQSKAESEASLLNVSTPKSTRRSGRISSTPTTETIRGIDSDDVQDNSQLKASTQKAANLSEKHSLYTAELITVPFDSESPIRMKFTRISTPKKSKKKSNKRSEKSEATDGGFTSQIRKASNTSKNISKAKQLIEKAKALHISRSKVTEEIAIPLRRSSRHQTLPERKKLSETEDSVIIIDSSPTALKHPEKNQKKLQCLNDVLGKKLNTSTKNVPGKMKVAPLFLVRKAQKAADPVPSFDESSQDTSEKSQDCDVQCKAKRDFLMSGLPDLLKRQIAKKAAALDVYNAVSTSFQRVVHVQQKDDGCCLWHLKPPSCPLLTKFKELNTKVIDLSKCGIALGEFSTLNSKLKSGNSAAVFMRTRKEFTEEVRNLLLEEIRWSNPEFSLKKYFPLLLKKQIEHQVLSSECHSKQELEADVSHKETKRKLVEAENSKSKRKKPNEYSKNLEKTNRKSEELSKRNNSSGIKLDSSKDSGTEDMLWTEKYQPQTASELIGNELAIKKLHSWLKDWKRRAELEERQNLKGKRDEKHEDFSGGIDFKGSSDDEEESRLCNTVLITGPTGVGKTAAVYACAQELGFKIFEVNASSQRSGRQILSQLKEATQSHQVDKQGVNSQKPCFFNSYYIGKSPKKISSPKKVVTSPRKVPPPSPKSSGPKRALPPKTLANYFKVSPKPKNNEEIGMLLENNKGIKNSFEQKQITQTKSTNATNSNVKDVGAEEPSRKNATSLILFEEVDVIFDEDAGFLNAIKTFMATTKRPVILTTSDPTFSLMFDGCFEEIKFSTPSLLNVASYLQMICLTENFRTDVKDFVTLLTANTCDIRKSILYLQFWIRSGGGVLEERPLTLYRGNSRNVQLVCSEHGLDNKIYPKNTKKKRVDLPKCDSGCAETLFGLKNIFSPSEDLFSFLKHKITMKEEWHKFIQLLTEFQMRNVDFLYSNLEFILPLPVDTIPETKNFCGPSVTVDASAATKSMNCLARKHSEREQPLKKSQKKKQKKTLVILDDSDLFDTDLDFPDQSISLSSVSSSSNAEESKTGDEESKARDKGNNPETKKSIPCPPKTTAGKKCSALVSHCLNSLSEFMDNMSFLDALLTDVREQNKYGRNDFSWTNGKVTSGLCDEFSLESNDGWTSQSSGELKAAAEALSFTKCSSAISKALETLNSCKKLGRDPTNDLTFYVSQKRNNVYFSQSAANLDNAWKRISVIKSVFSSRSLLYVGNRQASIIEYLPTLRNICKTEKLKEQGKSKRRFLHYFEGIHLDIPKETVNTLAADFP
# ELG1 MMS Luc = MMS-stimulated human ELG1 repair inhibition, confirmed. 670 tested, 53% active. HEK293T luciferase-tagged ELG1 level, MMS stimulated. shares compounds with ELG1 repair inh. Potency, µM (top dose mostly 46.1 µM), for the others: top-dose activity change, negative = inhibition, actives largely listed as inhibitors; also: % is scaled to controls: 0 for no effect and ±100 for the full control effect; nearly all actives have a fitted effect of over 60% in size
# ELG1 5-FU = confirmation of ELG1 repair inhibitors: viability with 5FU | shares compounds with ELG1 repair inh | cell viability with 5-FU, ELG1-dependent repair | Potency, µM (highest dose often 46.1 µM), for inactives: at the highest dose activity change, negative = viability loss, hits mostly cytotoxic | 670 tested, under 10 active | AID 624250;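 also: ELG1-luc HEK293T cells cotreated with 5-fluorouridine at 10 µM final; viability measured 16 h after compound addition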
# ELG1 MMS cell = confirmation of ELG1 repair inhibitors: viability with MMS | shares compounds with ELG1 repair inh | Cell viability with MMS, ELG1-dependent DNA repair | Potency, µM (highest dose often 46.1 µM), for inactives: top-dose activity change, negative = viability loss, actives largely listed as cytotoxic | 670 tested, 33% active;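 also: ELG1-luc HEK293T cells co-treated with 10 µM MMS; viability read 16 h after compound addition; % is scaled to controls: 0 for no effect and ±100 for the full control effect; nearly all actives have a fitted effect of over 60% in size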
# ELG1 unstim viab = affects unstimulated cell viability, ELG1 hit counter-screen | shares compounds with ELG1 repair inh | cell viability counter-screen, unstimulated, luminescence | Potency, µM (titrated, usually from 45.9 µM), inactives show top-dose activity change, negative = loss of viability, hits mostly cytotoxic | 900 tested, 8% active | AID 624252;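 also: compound exposure lasted 16 hours before reading; % is scaled to controls: 0 for no effect and ±100 for the full control effect; nearly all actives have a fitted effect of over 55% in size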
# FLuc biochem = inhibits purified firefly luciferase, counter-screen for ELG1 hits; AID 624253; purified firefly luciferase, luminescence counter-screen; 350 tested, 10% active; Potency, µM (titrated, usually from 57.5 µM), without a hit: at the highest dose activity, negative = inhibition, hits mostly inhibitors; shares compounds with ELG1 repair inh; also: % is scaled to controls: 0 for no effect and ±100 for the full control effect
# An asterisk follows results filed as active; ? = inconclusive; . = no result given; [ ] = remark or other dose. Calls follow the shape of the dose curve; as a rule, active = well fitted curve in the direction sought with a large enough effect; inconclusive = small, poorly fitted or top-dose-only effect, or another doubt; inactive = no such curve, though single readings can be large; an effect the other way counts as inactive or inconclusive. Potency is read from the fitted curve at half-maximal effect.
SMILES,Rab9 prom act,ELG1 genotox,SMN2 splice enh,NPC1 promoter act,ELG1 repair inh,FLuc modulator,ELG1 FLuc counter,ELG1 Luc conf,ELG1 MMS Luc,ELG1 5-FU,ELG1 MMS cell,ELG1 unstim viab,FLuc biochem
CC(C)(CO)CNC(=O)c1ccc(OC2CCN(C(=O)C3CC3)CC2)cc1,-2%,-1%,.,1%,-1%,0%,.,.,.,.,.,.,.
Cc1ccc(C2CC(C(F)(F)F)n3ncc(C(=O)NCc4ccco4)c3N2)cc1 (configuration not stated),-2%,0%,3%,-4%,-20%,0%,5%,28µM*,-11%,?,5%,7%,-8%
COc1ccc(OCC(=O)Nc2nc3ccc(NC(C)=O)cc3s2)cc1,19%,12%,9%,7%,?,-15%,.,.,.,.,.,.,.
C=CC[C@@H](CC(=O)NCCO)C(=O)NC[C@H](OC(=O)[C@@H](CC=C)Cc1ccc(F)cc1)c1ccccc1,.,-7%,.,.,3.3µM*,.,.,?,14µM*,?,-20%,-14%,.
COc1cccc(CNc2nnnn2C)c1,4%,-24%,.,-1%,5%,-1%,.,.,.,.,.,.,.
Cc1ccc2c(c1)C/C(=C/c1ccc(N(C)C)cc1)C2=O,.,.,.,.,.,.,.,.,.,.,.,0%,.
CC1CCCC(NC(=S)Nc2ccc(SC(F)F)cc2)C1C (configuration not stated),18%,-5%,.,0%,2%,?,.,.,.,.,.,.,.
CCCn1nnc(NC(=O)c2ccc(OCC)c(Cl)c2)n1,23%,10%,3%,3%,29%,6%[2.3 µM],.,.,.,.,.,.,.
COc1ccc(CCc2nnc(CCC(=O)N(C)Cc3ccnc4ccccc34)o2)cc1,-21%,-2%,.,-16%,?,-16%,.,?,7.1µM*,-7%,6.3µM*,?,.
COCCn1c(=N)c(C(=O)NCCc2ccc(OC)cc2)cc2c(=O)n3cccc(C)c3nc21,4%,-2%,-17%,5%,?,-1%,.,5µM*,?,?,3%,?,.
COc1ccc(OC)c(NC(=O)c2cc3ccccc3o2)c1,0%,?,.,15%,6%,-15%,.,.,.,.,.,.,.
CS(=O)(=O)Nc1ccc(C2=NN(C(=O)c3ccco3)C(c3ccc(F)cc3)C2)cc1 (configuration not stated),-3%,-4%,-56%,-3%,?,-3%,.,.,.,.,.,.,.
O=C(Nc1ccc(Br)cc1)c1ccc(F)c(S(=O)(=O)N2CCN(c3ccccn3)CC2)c1,-26%,-5%,-55%,-24%,2.9µM*,-6%,-8%,32µM*,?,-11%,?,?,-15%
N#Cc1cn(-c2ccccc2)nc1-c1cc2ccccc2oc1=O,-1%,?,.,13%,?,0%,.,.,.,.,.,.,.
CCc1ccc(CNC(=O)COc2cc(=O)n(CC)c3ccccc23)cc1,.,.,?,.,.,-8%,.,.,.,.,.,.,.
CN(C)c1cccc(C(=O)NNC(=O)CN2C(=O)C3CC=CCC3C2=O)c1 (configuration not stated),.,10µM*,.,.,?,.,.,.,.,.,.,-14%,.
COc1ccc(-c2noc(CCCCC(=O)N3CCN(c4cc(C)ccc4C)CC3)n2)cc1,.,1%,.,.,?,.,.,?,1.3µM*,-4%,1.1µM*,14µM*,.
COc1cccc(NC(=S)NCc2ccc3c(c2)cc(C)n3C)c1,16%,-2%,.,0%,-20%,-1%,.,.,.,.,.,.,.
COC(=O)c1[nH]c2ccc(C)cc2c1NC(=O)CN1CCN(c2ccccc2)CC1,-7%,-26%,-78%,-7%,18µM*,-1%,?,13µM*,18µM*,?,?,25µM*,1%
COc1ccc(/C=N/NC(=O)c2ccccc2O)cc1Cn1cc([N+](=O)[O-])cn1,0%,-5%,.,1%,7%,?,.,.,.,.,.,.,.
COc1ccc2cc3c(N)nn(C(=O)c4ccccc4[N+](=O)[O-])c3nc2c1,0%,-10%,-38%,7%,2.3µM*,-7%,.,1.8µM*,14µM*,4%,?,?,.
CCOc1ccccc1N(C)C(=O)c1ccc2c(=O)n3c(nc2c1)CCCCC3,-3%,-1%,.,-3%,-15%,1%,.,.,.,.,.,.,.
O=C(c1nc2nc(-c3ccccc3)cc(C(F)(F)F)n2n1)N1CCCCC1,5%,-6%,-28%,-1%,3.3µM*,-1%[2.3 µM],.,-8%,18%,1%,-5%,-1%,.
COc1cccc(-c2nc(-c3ccc4c(c3)-c3ccccc3S4(=O)=O)c(-c3ccccc3)[nH]2)c1OC,-2%,0%,3%,-12%,2.6µM*,-10%,.,3.5µM*,-16%,?,?,-2%,.
CCn1c(N2CCN(CC(=O)c3c[nH]c4ccccc34)CC2)nc2c1c(=O)[nH]c(=O)n2C,1%,-9%,-10%,0%,0%,-14%,17%,?,-4%,?,-1%,-9%,1%
